From ChEMBL document CHEMBL3988442, “University of Dundee, Small-Polar-MMV Screening Library” (2021)
For part of these data: Potency and affinity values are given separately.

Experiments:
Set-up in all cases: scale not given: direction of the effect not stated beside the values
[1] = molecular target: Protein translocase subunit SecA (Escherichia coli (strain K12)) (UniProt P10408); assay: Assay to Identify E. coli SecA ATPase Inhibitors; format: functional; details: 30 µM
[2] = molecular target: T1, Ubiquitin-activating enzyme e1, putative (Leishmania donovani (strain BPK282A1)) (UniProt E9BSI1); assay: Leishmania donovani Ubiquitin Activating Enzyme (LdE1); format: functional; details: 30 µM
T1 sequence (whole entry): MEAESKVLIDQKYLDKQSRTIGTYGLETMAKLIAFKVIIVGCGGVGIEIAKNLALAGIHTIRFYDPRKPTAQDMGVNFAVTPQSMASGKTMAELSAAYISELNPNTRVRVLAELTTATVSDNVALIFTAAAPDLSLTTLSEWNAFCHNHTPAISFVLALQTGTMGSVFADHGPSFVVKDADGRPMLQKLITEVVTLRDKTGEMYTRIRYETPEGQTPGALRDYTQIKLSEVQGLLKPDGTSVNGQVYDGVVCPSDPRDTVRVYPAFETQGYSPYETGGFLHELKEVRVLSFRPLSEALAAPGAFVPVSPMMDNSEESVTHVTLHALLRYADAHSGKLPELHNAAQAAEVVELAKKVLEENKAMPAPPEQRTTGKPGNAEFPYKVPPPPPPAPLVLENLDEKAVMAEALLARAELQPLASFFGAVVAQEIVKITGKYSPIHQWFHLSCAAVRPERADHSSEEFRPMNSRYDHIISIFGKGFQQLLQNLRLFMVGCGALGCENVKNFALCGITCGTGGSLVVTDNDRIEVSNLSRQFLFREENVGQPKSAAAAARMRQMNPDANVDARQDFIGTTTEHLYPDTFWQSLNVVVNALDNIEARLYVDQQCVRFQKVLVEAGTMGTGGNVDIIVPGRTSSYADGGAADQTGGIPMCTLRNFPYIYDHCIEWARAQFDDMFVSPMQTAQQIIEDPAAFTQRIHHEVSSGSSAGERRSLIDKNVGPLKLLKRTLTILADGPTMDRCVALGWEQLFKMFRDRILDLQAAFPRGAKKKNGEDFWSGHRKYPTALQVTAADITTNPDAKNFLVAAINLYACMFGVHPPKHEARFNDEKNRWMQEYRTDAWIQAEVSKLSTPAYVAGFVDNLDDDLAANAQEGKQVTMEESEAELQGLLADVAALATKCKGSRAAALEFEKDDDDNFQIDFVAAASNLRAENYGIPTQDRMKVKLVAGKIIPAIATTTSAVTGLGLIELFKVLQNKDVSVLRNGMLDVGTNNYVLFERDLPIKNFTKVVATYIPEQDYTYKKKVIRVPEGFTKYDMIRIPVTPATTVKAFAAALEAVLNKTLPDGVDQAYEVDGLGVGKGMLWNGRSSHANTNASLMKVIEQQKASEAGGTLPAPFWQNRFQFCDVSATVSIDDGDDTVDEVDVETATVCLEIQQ

[3] = molecular target: Sialic acid-binding Ig-like lectin 9 (Homo sapiens) (UniProt Q9Y336); assay: Hs-Siglec9 ALPHAscreen SOP 20170721; details: 10 µM
Sequence of Sialic acid-binding Ig-like lectin 9 (Homo sapiens) (Q9Y336 whole entry): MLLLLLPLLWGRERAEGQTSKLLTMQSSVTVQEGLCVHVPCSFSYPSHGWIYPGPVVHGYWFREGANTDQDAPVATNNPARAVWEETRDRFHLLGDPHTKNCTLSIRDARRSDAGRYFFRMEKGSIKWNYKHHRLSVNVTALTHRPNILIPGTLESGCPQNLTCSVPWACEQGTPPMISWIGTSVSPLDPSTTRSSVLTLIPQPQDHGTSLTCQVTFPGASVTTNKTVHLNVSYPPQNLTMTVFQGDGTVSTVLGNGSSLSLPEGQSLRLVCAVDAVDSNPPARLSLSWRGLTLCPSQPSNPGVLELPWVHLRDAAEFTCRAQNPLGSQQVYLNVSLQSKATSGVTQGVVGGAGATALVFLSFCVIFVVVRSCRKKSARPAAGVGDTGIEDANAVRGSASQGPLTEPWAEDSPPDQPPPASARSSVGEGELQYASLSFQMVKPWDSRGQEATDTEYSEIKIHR

[4] = tested on: Trypanosoma cruzi; assay: Trypanosoma cruzi phosphomannomutase and mannose-1-phosphate guanylyltransferase assay; format: functional; details: 10 µM
[5] = molecular target: T2, Arginase-2, mitochondrial (Homo sapiens) (UniProt P78540); assay: in vitro enzyme assay to detect the production of urea directly proportional to the activity of Arginase II; format: functional; details: 33.3 µM; also: in the data most compounds retested in dose-response had high values
T2 sequence (whole entry): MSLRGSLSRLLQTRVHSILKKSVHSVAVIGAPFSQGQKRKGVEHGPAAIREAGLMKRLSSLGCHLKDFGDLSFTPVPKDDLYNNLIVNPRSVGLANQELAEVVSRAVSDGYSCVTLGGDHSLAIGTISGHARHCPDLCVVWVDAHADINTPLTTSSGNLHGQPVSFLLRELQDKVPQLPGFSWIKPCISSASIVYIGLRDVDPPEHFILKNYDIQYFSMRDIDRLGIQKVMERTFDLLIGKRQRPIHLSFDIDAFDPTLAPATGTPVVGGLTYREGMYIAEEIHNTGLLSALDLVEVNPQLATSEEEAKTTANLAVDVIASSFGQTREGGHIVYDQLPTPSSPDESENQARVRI

[6] = molecular target: T3, Proteasome subunit beta (Trypanosoma cruzi) (UniProt O96673); assay: Trypanosoma cruzi proteasome chymotrypsin-like activity (TcProtChymo) assay.; also: in the data most compounds retested in dose-response had high values; format: functional; details: 9.37 µM
T3 sequence (whole entry): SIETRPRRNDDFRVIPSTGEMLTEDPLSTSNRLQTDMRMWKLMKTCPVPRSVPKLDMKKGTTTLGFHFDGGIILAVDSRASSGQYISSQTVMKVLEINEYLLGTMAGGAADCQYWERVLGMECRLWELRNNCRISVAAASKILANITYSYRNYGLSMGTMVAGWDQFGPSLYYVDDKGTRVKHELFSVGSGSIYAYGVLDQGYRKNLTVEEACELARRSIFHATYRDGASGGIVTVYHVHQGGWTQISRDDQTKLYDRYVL

[7] = species: Homo sapiens; assay: To identify inhibition of the IFN signalling (Jak-Stat) pathway via expression of an eGFP reporter gene under the control of an IFN-stimulated response element (ISRE) containing MxA promoter.; format: functional; details: 30 µM
[8] = molecular target: T4, Tyrosyl-tRNA synthetase, putative (Trypanosoma cruzi (strain CL Brener)) (UniProt Q4DSP6); assay: Trypanosoma cruzi tyrosyl tRNA synthetase (TcYRS) _High Tyrosine SOP; format: functional; details: 30 µM; also: in the data most compounds retested in dose-response had high values
T4 sequence (whole entry): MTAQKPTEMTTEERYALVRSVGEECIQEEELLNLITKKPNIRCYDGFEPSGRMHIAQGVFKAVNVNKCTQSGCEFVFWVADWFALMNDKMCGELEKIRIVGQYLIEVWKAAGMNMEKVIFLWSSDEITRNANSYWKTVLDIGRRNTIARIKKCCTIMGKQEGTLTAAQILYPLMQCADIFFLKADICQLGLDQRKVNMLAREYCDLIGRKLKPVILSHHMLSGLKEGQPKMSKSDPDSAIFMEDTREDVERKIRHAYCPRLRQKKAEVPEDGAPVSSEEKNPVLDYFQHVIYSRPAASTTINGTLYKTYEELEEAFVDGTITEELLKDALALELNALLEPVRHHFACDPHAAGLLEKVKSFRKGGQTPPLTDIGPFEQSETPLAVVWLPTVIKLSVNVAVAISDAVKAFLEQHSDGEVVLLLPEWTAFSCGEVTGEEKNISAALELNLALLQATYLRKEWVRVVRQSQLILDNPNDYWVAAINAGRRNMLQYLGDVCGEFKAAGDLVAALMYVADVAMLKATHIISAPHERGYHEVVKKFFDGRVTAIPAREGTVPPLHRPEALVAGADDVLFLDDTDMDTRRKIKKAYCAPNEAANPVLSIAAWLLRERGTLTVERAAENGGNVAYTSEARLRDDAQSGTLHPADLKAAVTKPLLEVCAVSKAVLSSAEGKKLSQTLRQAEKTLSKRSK

[9] = molecular target: T4, Tyrosyl-tRNA synthetase, putative (Trypanosoma cruzi (strain CL Brener)); assay: Trypanosoma cruzi tyrosyl tRNA synthetase (TcYRS) SOP; format: functional; details: 30 µM
[10] = molecular target: Chromo domain-containing protein 1 (Saccharomyces cerevisiae (strain ATCC 204508 / S288c) (Baker's yeast)) (UniProt P32657); assay: ScCHD-1 Enzyme Inhibition Assay; format: functional; details: 30 µM; also: in the data most compounds retested in dose-response had high values
Sequence of Chromo domain-containing protein 1 (Saccharomyces cerevisiae (strain ATCC 204508 / S288c) (Baker's yeast)) (P32657 whole entry, the tested form may be a part): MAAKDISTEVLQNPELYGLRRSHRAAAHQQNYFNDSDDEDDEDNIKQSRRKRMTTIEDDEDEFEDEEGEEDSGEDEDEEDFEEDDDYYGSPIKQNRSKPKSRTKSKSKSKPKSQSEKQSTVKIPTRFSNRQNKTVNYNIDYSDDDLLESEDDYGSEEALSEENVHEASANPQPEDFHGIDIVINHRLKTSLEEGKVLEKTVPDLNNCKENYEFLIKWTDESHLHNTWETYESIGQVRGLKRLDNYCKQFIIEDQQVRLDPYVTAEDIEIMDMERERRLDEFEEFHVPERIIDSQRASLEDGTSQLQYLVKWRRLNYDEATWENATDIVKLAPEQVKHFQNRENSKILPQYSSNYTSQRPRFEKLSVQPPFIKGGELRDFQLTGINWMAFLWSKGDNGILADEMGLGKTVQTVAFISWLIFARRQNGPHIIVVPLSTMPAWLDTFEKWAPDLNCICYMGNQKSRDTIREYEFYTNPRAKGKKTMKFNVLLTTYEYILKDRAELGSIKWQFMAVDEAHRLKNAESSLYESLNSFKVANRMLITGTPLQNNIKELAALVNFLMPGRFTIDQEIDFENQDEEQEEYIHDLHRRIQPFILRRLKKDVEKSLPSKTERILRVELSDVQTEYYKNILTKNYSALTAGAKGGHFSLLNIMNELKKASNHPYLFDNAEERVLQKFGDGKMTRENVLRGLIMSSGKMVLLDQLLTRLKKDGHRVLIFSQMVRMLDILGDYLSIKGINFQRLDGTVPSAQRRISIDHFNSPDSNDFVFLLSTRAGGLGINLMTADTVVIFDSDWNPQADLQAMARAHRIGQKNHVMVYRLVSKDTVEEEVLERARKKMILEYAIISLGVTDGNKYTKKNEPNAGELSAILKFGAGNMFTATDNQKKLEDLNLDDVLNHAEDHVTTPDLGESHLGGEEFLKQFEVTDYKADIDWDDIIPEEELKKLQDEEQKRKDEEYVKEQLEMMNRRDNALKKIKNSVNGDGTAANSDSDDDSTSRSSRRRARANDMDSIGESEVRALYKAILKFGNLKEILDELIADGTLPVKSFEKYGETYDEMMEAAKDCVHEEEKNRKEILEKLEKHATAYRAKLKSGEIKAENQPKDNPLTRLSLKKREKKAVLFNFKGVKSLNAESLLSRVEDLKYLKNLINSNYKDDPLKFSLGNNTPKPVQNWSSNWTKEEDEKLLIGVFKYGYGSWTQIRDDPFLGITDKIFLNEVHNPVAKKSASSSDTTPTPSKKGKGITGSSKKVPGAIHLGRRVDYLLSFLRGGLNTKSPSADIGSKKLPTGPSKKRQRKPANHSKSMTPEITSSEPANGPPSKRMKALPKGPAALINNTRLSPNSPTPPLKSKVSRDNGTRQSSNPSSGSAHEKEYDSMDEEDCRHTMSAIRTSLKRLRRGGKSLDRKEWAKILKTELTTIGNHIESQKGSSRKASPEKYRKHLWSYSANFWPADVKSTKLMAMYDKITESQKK

Sequence of Protein translocase subunit SecA (Escherichia coli (strain K12)) (P10408 whole entry): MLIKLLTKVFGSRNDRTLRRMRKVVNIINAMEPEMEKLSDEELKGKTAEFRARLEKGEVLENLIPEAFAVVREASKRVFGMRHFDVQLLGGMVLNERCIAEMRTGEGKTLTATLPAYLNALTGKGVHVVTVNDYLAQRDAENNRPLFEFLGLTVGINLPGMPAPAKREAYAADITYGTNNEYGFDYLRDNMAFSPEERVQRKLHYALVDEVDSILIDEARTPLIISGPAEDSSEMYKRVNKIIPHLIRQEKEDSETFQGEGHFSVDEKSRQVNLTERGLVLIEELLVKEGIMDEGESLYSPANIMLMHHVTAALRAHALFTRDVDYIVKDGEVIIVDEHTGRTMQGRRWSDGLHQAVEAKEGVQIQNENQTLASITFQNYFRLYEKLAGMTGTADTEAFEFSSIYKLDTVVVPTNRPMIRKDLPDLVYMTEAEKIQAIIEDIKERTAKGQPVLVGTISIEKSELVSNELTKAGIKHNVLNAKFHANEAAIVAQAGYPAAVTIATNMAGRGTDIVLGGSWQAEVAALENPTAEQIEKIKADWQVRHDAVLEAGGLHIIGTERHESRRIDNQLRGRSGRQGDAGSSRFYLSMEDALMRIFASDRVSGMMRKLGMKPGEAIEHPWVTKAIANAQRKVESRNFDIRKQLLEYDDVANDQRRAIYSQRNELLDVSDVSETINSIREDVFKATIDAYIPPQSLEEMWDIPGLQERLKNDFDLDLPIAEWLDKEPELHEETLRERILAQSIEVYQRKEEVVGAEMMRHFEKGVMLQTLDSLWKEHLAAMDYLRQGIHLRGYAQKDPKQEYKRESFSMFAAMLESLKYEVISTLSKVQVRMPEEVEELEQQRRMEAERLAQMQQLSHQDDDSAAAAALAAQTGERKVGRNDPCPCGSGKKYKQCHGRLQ

| SMILES | Percent Effect [1] [%] | Percent Effect [2] [%] | Percent Effect [3] [%] | Percent Effect [4] [%] | Percent Effect [5] [%] | Percent Effect [6] [%] | Percent Effect [7] [%] | Percent Effect [8] [%] | Percent Effect [9] [%] | Percent Effect [10] [%] |
| --- | --- | --- | --- | --- | --- | --- | --- | --- | --- | --- |
| CC(O)(CN1CCC2(CC1)OCCO2)c1cccc(C(F)(F)F)c1 (stereo not given) | 1.91 | 10.4 | 8.88 | -0.187 | -2.25 | 2.98 | 18.4 | 3.92 | 21.2 | -7.48 |
| CN(C)c1ccc(NC(=O)NCc2ccccn2)cn1 | -1.7 | 20.8 | -3.66 | -3.92 | -0.205 | 11.9 | -8.9 | 5.88 | 18.8 | -9.39 |
| Cc1n[nH]c(=O)c2c(NC(=O)CN3CCOC(C)C3)oc(C)c12 (stereo not given) | 1.61 | 17.9 | -15.7 | 1.78 | 4.92 | 16.6 | 25.5 | 3.35 | 18.1 | -6.38 |
| CS(=O)(=O)NCC1CCCN(C(=O)COCc2ccccc2)C1 (stereo not given) | -1.97 | 15.4 | -3.29 | 4.41 | 6.56 | 1.96 | 17.6 | 0.478 | 20.5 | -5.38 |
| CC1(C)OCC(CNC(=O)c2cnn(-c3cc(Cl)ccc3Cl)c2N)O1 (stereo not given) | 3.78 | 9.33 | -9.42 | -1.97 | 3.98 | 17.1 | 11.8 | 0 | 7.5 | -20.1 |
| CCc1nccn1C1CCCN(C(=O)Cc2ccc(OC)c(F)c2)C1 (stereo not given) | -7.36 | 16 | 14.5 | -1.21 | 1.77 | 7.38 | 13 | 6.84 | 10.3 | -9.19 |
| CNC(=O)COc1ccccc1CNC1CCc2ncnn2C1 (stereo not given) | -1.08 | 2.56 | -25.1 | 6.67 | -1.23 | 18.7 | 13.3 | 6.22 | 20.5 | 44.8 |
| N#Cc1cccc(N2CC3(CCN(C(=O)c4cccnc4)C3)CC2=O)c1 (stereo not given) | -6.73 | 9.09 | -3.3 | -4.58 | -3.64 | 12.6 | -1.73 | 3.68 | 15.4 | -3.29 |
| CC(C)Oc1ncccc1CNC(=O)c1ccco1 | -4.42 | 16 | 0.422 | 0.402 | 5.32 | 13.5 | 7.02 | 5.79 | 17.9 | -8.28 |
| O=C(CC1CCCC1)N1C[C@@H]2CCN(c3cccnc3)C[C@@H]2C1 | -3.01 | 3.9 | 3.29 | -3.94 | 2.28 | 19.3 | 35.3 | 2.9 | 0 | -2.18 |
| CC(C)CN1CCC2(CCN(Cc3ccoc3)CC2)C1=O | -1.85 | 27.3 | 3.42 | 3.94 | -4.57 | 19.7 | -0.618 | 10.6 | 12.5 | -9.31 |
| Cc1cnn(CC2CCCCN2CCn2cncn2)c1 (stereo not given) | -1.55 | 16 | -7.29 | -3.61 | 4.88 | 14.2 | 5.08 | 5.79 | 7.69 | -6.72 |
